# Assay results as given in PubChem BioAssay (EPA / NIEHS).
# Values joined by “and” are separate entries in the source; they are usually repeats but may differ in a detail not shown here. Equal entries are not always repeated. Results filed as inconclusive are left out. Active and inactive are the calls of the source. Rule for the calls: active = hit-call score of the fitted dose curve at least 0.9, where 1 is the maximum; inconclusive = response in the unintended direction; inactive = score below 0.9.
# Assay: TOX21_p53_BLA_p2_viability: Viability Assessment in the Tox21 HCT-116 p53 Agonism Beta-lactamase Assay, Phase 2 (AID 2283591);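 note: compound exposure lasted 16 h at 37 °C; actives lower the ATP signal meaning cytotoxicity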
# Excerpt: TOX21_p53_BLA_p2 is a cell-based, single-readout assay that uses HCT116, a human intestinal cell line, […] in a 1536-well plate.TOX21_p53_BLA_p2_viability is an assay readout measuring cellular ATP content and detected with CellTiter-Glo Luciferase-coupled ATP quantitation.TOX21_p53_BLA_p2_viability used a type of viability reporter where loss-of-signal activity can be used to understand changes in the cell viability. Furthermore, this assay endpoint can be referred to as a secondary readout, because this assay has produced multiple assay endpoints where this one serves a viability function. To generalize the intended target to other relatable targets, this assay endpoint is annotated to the cell cycle intended target family, where the subfamily is cytotoxicity.
# Thawing Method: Place 14 mL of pre-warmed thaw medium into a 15 mL of conical tub. Remove the vial of cells to be thawed from liquid nitrogen and thaw rapidly by placing at 37C in a water bath with gentle agitation for 1-2 minutes. Decontaminate the vial by wiping with 70% ethanol before opening in a biological safety cabinet. Transfer the vial contents drop-wise into 14 mL of thaw medium in a sterile 15-mL conical tub. Centrifuge cells at 900 rpm for 4 minutes and resuspend in thaw medium. Transfer contents to the T75 tissue culture flask containing Thaw Medium and place flask in a humidified 37C/5% CO2 incubator. Switch to growth medium at first passage.Propagation Method: Aspirate medium, rinse once in DPBS, add 0.25% Trypsin/EDTA and swirl to coat the cell evenly. Add an equal volume of Growth Medium to inactivate Trypsin after 2-3 minutes incubation at 37C. Centrifuge cells at 900 rpm for 4 minutes and resuspend in growth medium. Cell should be passage or fed at least twice a week.Assay Protocol: Harvest cells from culture in growth medium and resuspend in assay medium. 2.2 Dispense 4000 cells/5 uL/well into 1536-well black/clear bottom plates using a Multidrop dispenser. After the cells were incubated at 37C for 5 hours, 23 nL of compounds dissolved in DMSO were transferred to the assay plate by a PinTool resulting in a 217-fold dilution. Incubate the plates for 16 hours at 37C, 5% CO2. Add 1 uL of 6X LiveBLAzer FRET B/G (CCF4-AM) Substrate Mixture to each well using a BioRAPTR dispenser and incubate the plates at room temperature for 2 hours. Measure fluorescence intensity at 460 and 530 nm emission and 405 nm excitation by an Envision detector. Data is expressed as the ratio of 460nm/530nm emissions. Add 4 uL of Cell-titer Glo to each well using BioRAPTR and incubate the plates at room temperature for […]. For cell viability readout that measures cytotoxicity, 4 ul/well of CellTiter-Glo reagent was added into the assay plates using a Flying Reagent Dispenser. After 30 min incubation at room temperature, the luminescence intensity in the plates was measured using a ViewLux plate reader.
Structure (SMILES),AC50,outcome
O=C(c1ccc(OCCN2CCCCC2)cc1)c1c(-c2ccc(O)cc2)sc2cc(O)ccc12,84.9 µM (active) and 71.8 µM (active) and 42.8 µM (active),
c1ccc(Cc2ccccc2)cc1,,inactive
CC(C)(C)c1cccc(O)c1,,inactive
NC(=O)c1cnccn1,,inactive
CC1COC(=O)O1 (stereo not given),,inactive
CCC(=O)OC(C)(C)C1CC=C(C)CC1 (stereo not given),,inactive
CC(C)COC(=O)c1ccccc1,,inactive
CC(=O)CCC=C(C)CCC=C(C)C,,inactive
O=[N+]([O-])c1cc(N(CCO)CCO)ccc1NCCO,,inactive
CC1=CC(C)C(C=O)C(C)C1 (stereo not given) (tested in a mixture with another compound),,inactive
CC/C=C\C#N,,inactive
[Cu+],,inactive
CCCCCCCCCCCCOCCOS(=O)(=O)O,,inactive
COc1ccc2[nH]cc(CCNC(C)=O)c2c1,,inactive
C[C@H](CCC(=O)O)[C@H]1CC[C@H]2[C@@H]3CC[C@@H]4C[C@H](O)CC[C@]4(C)[C@H]3CC[C@]12C,16.3 µM (active) and 14.2 µM (active),
O=S1(=O)CC(Cl)(Cl)C(Cl)(Cl)C1,7.38 µM (active),
CC(O)COCC(C)O (stereo not given),,inactive
O=C(O)C1=NN(c2ccc(S(=O)(=O)O)cc2)C(=O)C1,,inactive
CC(=O)Oc1c(C)c(C)c2c(c1C)CC[C@@](C)(CCC[C@H](C)CCC[C@H](C)CCCC(C)C)O2,,inactive
CCCCC/C=C\C=C\C(=O)OCC,68.7 µM (active),

Structure (SMILES),AC50,outcome
CN(C)CCCNCCCN(C)C,,inactive
C1=COCCC1,,inactive
CC(=O)OC/C=C(C)/C=C/C=C(C)/C=C/C1=C(C)CCCC1(C)C,,inactive
COc1ccccc1O,,inactive
CC(=O)C1C(=O)C=C(C)OC1=O (stereo not given),,inactive
COC(=O)C(C)Oc1ccc(Oc2ncc(C(F)(F)F)cc2Cl)cc1 (stereo not given),,inactive
CCCCCCOC(C)=O,,inactive
O=C(O)c1cccc(Cl)n1,,inactive
O=C(O)c1ccco1,,inactive
COC(=O)c1cccc(C(=O)OC)c1,,inactive
CC(=O)OC(C)(C)C1CC=C(C)CC1 (stereo not given),,inactive
CCCCCC1CCC(=O)O1 (stereo not given),,inactive
CCOC(=O)C=Cc1ccccc1,,inactive
C[C@]12CC[C@@H]3c4ccc(O)cc4CC[C@H]3[C@@H]1CC[C@@H]2O,,inactive
CCCCCCCC1CCCC1=O (stereo not given),,inactive
CCCCCCOc1ccc(O)cc1,45.6 µM (active),
CCO[Si](CC)(OCC)OCC,,inactive
CCCCCC(=O)O[C@]1(C(C)=O)CC[C@H]2[C@@H]3CCC4=CC(=O)CC[C@]4(C)[C@H]3CC[C@@]21C,,inactive
CCCC(O)C(CC)CO (stereo not given),,inactive
Cc1cc(O)c2c(c1)C(=O)c1cc(O)cc(O)c1C2=O,,inactive
